# esBAF inh – SWI/SNF esBAF complex inhibition | mouse ES cells, Bmi1-luciferase knock-in reporter, 24 h; 100% = twice the neutral-well signal | reporter increase, % at 12.5 µM | 350,000 compounds, 2% hits; in the data active means activation above about 40%;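 further: 0% = median of the plate's neutral control wells and 100% = double that signal; a rise in the Bmi1 reporter signal indicates esBAF inhibition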
# Wnt act – activators of Wnt/beta-catenin signaling | Wnt/beta-catenin reporter cell assay, activator, plate reader | activation, % at 9.35 µM | 300,000 compounds, 1.2% hits; in the data active means activation above about 30%, passing the limit was not always enough;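 further: 0% = neutral control wells and 100% = positive control wells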
# GAA850 FXN act – activators of GAA850 frataxin (FXN) promoter. HEK293 lucGAA850 FXN promoter luciferase reporter, 24 h; percent of 10 µM SAHA response. AID 540364. 360,000 compounds, 0.56% hits. activation, % at 6 µM;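 active means activation above the average of all compounds screened plus 3 SD, cutoff fixed separately per campaign, cut at about 7.5% in these data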;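 further: 0% = DMSO wells and 100% = 10 µM SAHA wells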
# MITF act – MITF TRPM1 promoter activation in melanoma cells. SK-MEL-5 TRPM1-promoter luciferase, 24 h; % of positive control, neutral wells = 0. activation, % at 12.5 µM. 300,000 compounds, 0.75% hits. AID 588334;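 active means mean activation of at least 80% with every replicate also reaching 80%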;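 further: 0% = neutral control wells and 100% = parthenolide positive control wells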
# GAA30 FXN cntr – GAA30 FXN promoter activation counter-screen. shares compounds with GAA850 FXN act. HEK293 lucGAA30 FXN promoter luciferase, 24 h; DMSO = 0%, 5 µM ipriflavone = 100%. activation, % at 6 µM. 1,900 compounds, 66% hits. AID 588350;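 active means mean activation above the mean of solvent-only control wells plus 3 SD, cut at about 22% in these data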;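 further: counterscreen of GAA850 promoter hits where activity marks nonselective or luminescence artifacts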
# GAA850 confirm – confirmation of GAA850 frataxin (FXN) promoter activators; HEK293 lucGAA850 FXN promoter luciferase reporter, 24 h; 100% = activation by SAHA; activation, % at 6 µM; 1,900 compounds, 86% hits; shares compounds with GAA850 FXN act;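 active means mean activation above a set limit taken from the primary screen, cut at about 8% in these data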;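 further: 0% = DMSO wells and 100% = 10 µM SAHA wells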
# * marks the source's active call; other numbers are inactive results; ? = inconclusive; · = no result given. Only some compounds are listed: those with a hit (about 2.8% of all), similar ones and a draw of the others.
SMILES,esBAF inh,Wnt act,GAA850 FXN act,MITF act,GAA30 FXN cntr,GAA850 confirm
COc1ccc2cc(-c3csc(-c4cccnc4)n3)ccc2c1,58.5*,·,8.1*,?,92.1*,37.3*
O=S(=O)(NCc1cc(-c2ccc(Cl)cc2)no1)c1ccccc1,6.8,3.3,0.8,·,·,·
Cn1/c(=N/N=C/c2ccccn2)sc2ccccc21,·,22.5,10.2*,20.4,113.7*,34.7*
O=C(Nc1nnc(-c2ccc(Cl)cc2)o1)C1CCCCC1,-7.2,-0.6,-0.1,15.3,·,·
O=C(NC1CCCCC1)C(c1cccs1)N(C(=O)Cc1c[nH]c2ccccc12)c1ccc(F)cc1 (configuration not stated),3.7,-4.9,10.2*,·,12.7,6.5
Cc1cc(NC(=O)c2cc(C)on2)no1,1.5,·,1.1,-0.1,·,·
O=C(N[C@@H]1CC[C@@H](CCn2cc(C3CC3)nn2)O[C@H]1CO)c1cccnc1,-2.8,·,·,·,·,·
O=C(NN1CCOCC1)c1cccc(COc2cccc(Br)c2)c1,·,-0.9,8.0*,28.0,89.8*,37.3*
CCN1C(=O)[C@H]2[C@@H](c3ccc(C)cc3)N3C(=O)N(c4cccc(Cl)c4)C(=O)[C@@]3(CC(C)C)[C@H]2C1=O,-4.3,-2.8,16.9*,-2.1,26.3*,12.1*
CN(C)S(=O)(=O)c1ccc2c(c1)c(=O)c(C(=O)N1CCOCC1)cn2C,-7.2,-0.8,9.8*,-3.0,21.3,12.7*
O=C(Nc1cccnc1Cl)c1ccc2c(Cl)c3c(nc2c1)CCC3,·,?,7.7*,43.7,112.7*,29.8*
COc1ccc([C@@H]2[C@@H]3C(=O)N(C(C)(C)C)C(=O)[C@@H]3[C@]3(CC(C)C)C(=O)N(c4ccccc4)C(=O)N23)cc1,11.7,6.0,14.7*,12.1,40.4*,18.4*
Cc1ccn2cc(-c3ccc(O)c(O)c3)nc2c1,-52.0,26.8,11.0*,0.4,127.2*,47.7*
Cc1cc(C(=O)N/N=C/c2ccc(Cl)c([N+](=O)[O-])c2)c(C)n1-c1ccc(F)cc1,·,-0.7,9.1*,-57.2,-3.2,11.7*
C=C1CC(Cn2cc(Br)c(=O)[nH]c2=O)(c2ccc(-c3ccccc3)cc2)OC1=O (configuration not stated),·,-3.7,10.7*,-108.4,-62.4,52.2*
CC1CCCCN1CCCNC(=O)c1ccc(Br)cc1 (configuration not stated),-9.4,-2.0,1.6,-2.9,·,·
C/C=C/c1ccc2c(c1)O[C@@H](CN(C)C(=O)COC)[C@@H](C)CN([C@H](C)CO)S2(=O)=O,0.6,·,·,·,·,·
c1cnc2c(SCc3ccc(-c4nnco4)cc3)cccc2c1,37.1,·,8.4*,62.3,73.9*,26.6*
CC(C)(C)c1ccc(C(=O)Nc2cccnc2)cc1,27.4,-0.1,4.2,·,·,·
O=C(NC1CCCC1)c1cccc(Cl)c1,·,-0.8,0.1,4.2,·,·
CC(C)C[C@@]12C(=O)N(c3ccc(Br)cc3)C(=O)N1[C@H](c1ccc(Br)cc1)[C@@H]1C(=O)N(C(C)(C)C)C(=O)[C@@H]12,-5.1,-5.1,16.8*,5.5,18.3,18.0*
Cn1cc(C2=C(c3ccc(Cl)cc3Cl)C(=O)NC2=O)c2ccccc21,-13.5,11.0,11.7*,-8.2,9.6,9.2*
CCCC(=O)Nc1ccc2c(c1)C(=O)N(C)C[C@H](OC)[C@H](C)CN(C(=O)C1CCCC1)[C@@H](C)CO2,1.5,·,·,·,·,·
COC(=O)c1ccc(CNC(=O)CSC2=NCCS2)cc1,·,·,2.5,10.4,·,·
C[C@@H]1CN([C@H](C)CO)C(=O)c2cc(NC(=O)Nc3ccc(F)cc3)ccc2O[C@H]1CN(C)C(=O)Nc1ccc(F)cc1,-2.8,·,·,·,·,·
O=C(N/N=C/c1cccc([N+](=O)[O-])c1)c1ccc2c(c1)OCCO2,44.4*,40.4*,8.9*,·,119.4*,37.4*
Clc1ccc(-c2ccc(CN3CCCCC3)o2)cc1,11.1,2.3,2.4,·,·,·
COc1ccc(/C=N/N2CCN(c3ccccc3OC)CC2)cc1OC,10.3,·,3.0,31.4,·,·
